# Measurements as given in PubChem BioAssay (NCATS).
# “And” between values parts separate entries of the source, which are not always exact repeats. Equal entries are not always repeated. Results filed as inconclusive are left out. A call without a number means that no potency is given here. The source made the active and inactive calls. Unless noted, the call rests on the fitted dose curve; in most records, active means well fitted curve in the direction sought with a large enough effect; inconclusive means small, poorly fitted or top-dose-only effect, or another doubt; inactive means no such curve, though single readings can be large; an effect the other way counts as inactive or inconclusive.
# Legend:
# [1] = Primary qHTS for small molecule stabilizers of the endoplasmic reticulum resident proteome: Secreted ER Calcium Modulated Protein (SERCaMP) assay (AID 1508630)
# How it was run: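 The SH-SY5Y reporter protocol was run at 3 concentrations up to 38.3 uM (primary) or 11 concentrations (follow-up): 16 h compound, 100 nM thapsigargin for 4 h, then extracellular luciferase luminescence.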
# [2] = molecular target: Cytochrome P450 2D6 (Homo sapiens) (UniProt P10635); assay: Cytochrome P450 family 2 subfamily D member 6 (CYP2D6) small molecule antagonists: luciferase biochemical (cell-free) qHTS assay (AID 1645840; active means well fitted curve in the direction sought with a large enough effect in the repeat runs; an effect the other way counts as inactive or inconclusive; further: nearly all actives have a fitted effect of over 55% in size; further: potency means the concentration at half of the fitted maximal effect)
# Cytochrome P450 2D6 (Homo sapiens), sequence (P10635 whole entry, looked up): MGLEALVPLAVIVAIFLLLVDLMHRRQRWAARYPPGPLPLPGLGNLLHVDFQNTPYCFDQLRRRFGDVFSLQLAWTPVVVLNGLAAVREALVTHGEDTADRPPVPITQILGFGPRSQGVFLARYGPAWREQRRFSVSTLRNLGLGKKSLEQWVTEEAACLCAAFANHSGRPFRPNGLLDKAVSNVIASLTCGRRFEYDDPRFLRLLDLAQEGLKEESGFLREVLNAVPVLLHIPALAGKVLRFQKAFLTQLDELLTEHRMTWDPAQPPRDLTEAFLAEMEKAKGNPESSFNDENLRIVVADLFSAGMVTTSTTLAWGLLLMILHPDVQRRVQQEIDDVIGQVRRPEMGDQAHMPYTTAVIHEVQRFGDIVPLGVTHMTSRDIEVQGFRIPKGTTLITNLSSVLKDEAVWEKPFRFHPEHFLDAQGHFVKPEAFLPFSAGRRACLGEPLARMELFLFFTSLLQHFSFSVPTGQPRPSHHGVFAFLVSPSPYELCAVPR
# How it was run: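 P450-Glo CYP2D6 system: proluciferin substrate converted by enzyme to luciferin, read by luminescence proportional to activity. Enzyme-substrate mix with compound 10 min at room temperature, then NADPH regeneration 1 h before detection reagent.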
# [3] = molecular target: Cytochrome P450 2C9 (Homo sapiens) (UniProt P11712); assay: Cytochrome P450 family 2 subfamily C member 9 (CYP2C9) small molecule antagonists: luciferase biochemical (cell-free) qHTS assay (AID 1645842; active means well fitted curve in the direction sought with a large enough effect in the repeat runs; an effect the other way counts as inactive or inconclusive; further: nearly all actives have a fitted effect of over 55% in size; further: potency means the concentration at half of the fitted maximal effect)
# Cytochrome P450 2C9 (Homo sapiens), sequence (P11712 whole entry, looked up): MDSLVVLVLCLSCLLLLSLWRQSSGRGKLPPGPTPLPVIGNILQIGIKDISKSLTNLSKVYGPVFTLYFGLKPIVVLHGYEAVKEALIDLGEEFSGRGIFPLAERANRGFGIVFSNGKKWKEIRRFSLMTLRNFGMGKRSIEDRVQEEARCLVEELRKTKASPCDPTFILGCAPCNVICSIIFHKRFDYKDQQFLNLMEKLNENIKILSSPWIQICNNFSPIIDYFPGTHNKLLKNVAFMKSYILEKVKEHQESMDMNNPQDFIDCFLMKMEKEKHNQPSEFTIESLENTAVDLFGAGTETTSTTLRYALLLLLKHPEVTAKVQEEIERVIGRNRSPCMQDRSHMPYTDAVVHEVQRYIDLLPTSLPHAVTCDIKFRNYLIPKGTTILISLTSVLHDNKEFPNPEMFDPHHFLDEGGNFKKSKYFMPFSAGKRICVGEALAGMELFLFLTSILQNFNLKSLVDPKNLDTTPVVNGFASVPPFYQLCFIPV
# How it was run: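 P450-Glo CYP2C9 system: proluciferin substrate with enzyme in mix containing 0.4% BSA, 10 min at room temperature, then NADPH regeneration solution added and incubated 1 h at 37C. Detection reagent stopped reaction; luminescence read after 20 min as RLU.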
# [4] = molecular target: N-terminal Xaa-Pro-Lys N-methyltransferase 1 (Homo sapiens) (UniProt Q9BV86); assay: Confirmatory qHTS for Inhibitors of N-terminal methyltransferase 1 (NTMT1): MTaseGlo Assay (AID 1645874); further: potency means the concentration at half of the fitted maximal effect; nearly all actives have a fitted effect of over 65% in size
# N-terminal Xaa-Pro-Lys N-methyltransferase 1 (Homo sapiens), sequence (Q9BV86 whole entry, looked up): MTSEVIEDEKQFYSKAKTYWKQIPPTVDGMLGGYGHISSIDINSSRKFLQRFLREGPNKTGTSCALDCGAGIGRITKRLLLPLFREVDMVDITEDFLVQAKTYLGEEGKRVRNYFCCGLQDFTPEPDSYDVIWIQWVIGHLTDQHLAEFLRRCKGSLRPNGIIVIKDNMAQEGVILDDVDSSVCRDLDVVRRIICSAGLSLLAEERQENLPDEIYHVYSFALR
# How it was run: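 Room-temperature NTMT1 reaction, 30 min, with 100 uM SAM and 1 uM SPKRIA substrate; enzyme 125 nM. Read-out: MTase-Glo luminescence, normalized to no-enzyme and DMSO controls.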
# Papain (Carica papaya) = Papain (Carica papaya) (UniProt P00784); assay: Primary qHTS assay for inhibitors of the protease papain (AID 1645873);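 further: papain turnover of Z-FR-AMC read as the AMC fluorescence gain over 10 min; series mostly up to about 50 µM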
# Papain (Carica papaya), sequence (P00784 whole entry, looked up): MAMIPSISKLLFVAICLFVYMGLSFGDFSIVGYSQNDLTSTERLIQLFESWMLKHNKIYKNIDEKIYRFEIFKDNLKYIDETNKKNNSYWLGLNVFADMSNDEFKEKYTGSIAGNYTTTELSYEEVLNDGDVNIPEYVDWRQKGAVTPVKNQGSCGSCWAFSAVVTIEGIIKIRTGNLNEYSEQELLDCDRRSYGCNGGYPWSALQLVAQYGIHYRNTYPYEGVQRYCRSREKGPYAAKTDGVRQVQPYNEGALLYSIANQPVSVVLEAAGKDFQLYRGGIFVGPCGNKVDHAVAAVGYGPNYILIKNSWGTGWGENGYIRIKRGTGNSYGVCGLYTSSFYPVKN
# [5] = A High-Content qHTS Against Drug Library for the Identification of Small Molecules that Inhibit DYT1 Early Onset Primary Dystonia-Associated Cell Pathology (AID 1645839; calls by dose curve; further: series mostly up to about 46 µM)
# How it was run: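 Induced EGFP-delE TorsinA cells are imaged after 48 h of compound treatment. Punctate fusion-protein distribution gives the %pathology value, while nuclei counts flag toxicity. Wild-type EGFP-hTOR1A cells define the normal pattern.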
# [6] = molecular target: Cytochrome P450 3A4 (Homo sapiens) (UniProt P08684); assay: Cytochrome P450 family 3 subfamily A member 4 (CYP3A4) small molecule antagonists: luciferase qHTS assay (AID 1645841; active means well fitted curve in the direction sought with a large enough effect in the repeat runs; an effect the other way counts as inactive or inconclusive; further: nearly all actives have a fitted effect of over 45% in size)
# Cytochrome P450 3A4 (Homo sapiens), sequence (P08684 whole entry, looked up): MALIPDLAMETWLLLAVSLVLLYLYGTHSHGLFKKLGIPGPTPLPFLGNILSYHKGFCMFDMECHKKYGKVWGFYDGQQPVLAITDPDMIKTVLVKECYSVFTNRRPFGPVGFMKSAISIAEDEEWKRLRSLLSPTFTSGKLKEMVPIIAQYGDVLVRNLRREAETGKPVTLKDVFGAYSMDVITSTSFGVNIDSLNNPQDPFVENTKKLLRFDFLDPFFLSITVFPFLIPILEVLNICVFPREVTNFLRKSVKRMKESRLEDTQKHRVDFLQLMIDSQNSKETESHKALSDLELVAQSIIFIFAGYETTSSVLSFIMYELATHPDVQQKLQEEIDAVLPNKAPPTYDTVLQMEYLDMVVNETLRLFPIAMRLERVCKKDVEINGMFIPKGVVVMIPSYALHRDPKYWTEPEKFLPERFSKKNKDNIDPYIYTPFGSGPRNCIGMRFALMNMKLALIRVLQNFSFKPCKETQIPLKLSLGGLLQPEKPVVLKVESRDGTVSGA
# How it was run: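 P450-Glo CYP3A4 enzyme with proluciferin substrate was preincubated with DMSO-dissolved compounds for 10 min at room temperature. NADPH regeneration solution started a 1 h reaction. Detection reagent stopped it, and luminescence was read after 20 min.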
smiles,measurement,setting,value
CCCCCCCCOc1ccccc1C(=O)Nc1ccc(C(=O)OCC[N+](C)(CC)CC)cc1,Potency,[1],inactive
same,Potency,[2],17.4 µM (active)
same,Potency,[3],1.55 µM (active)
same,Potency,[4],47.8 µM (active)
CN(C)[C@@H](CCOc1cccc2ccccc12)c1ccccc1,Potency,[1],inactive
same,Potency,[2],347 nM (active) and 849 nM (active)
same,Potency,[3],15.5 µM (active) and 21.3 µM (active)
Nc1nc(N)c(N=O)c(OCC2CCCCC2)n1,Potency,[2],inactive
same,Potency,[3],inactive
O=C(CCc1ccc(O)cc1)c1c(O)cc(O)cc1O,Potency,[1],inactive
same,Potency,Papain (Carica papaya),inactive
CCC(C)(Oc1ccc(C2(c3ccc(OC(C)(CC)C(=O)O)cc3)CCCCC2)cc1)C(=O)O (stereo not given),Potency,[5],inactive
same,Potency,[2],inactive
O=C1c2c(O)cc(O)cc2OC(c2ccc(O)c(O)c2)C1O (stereo not given),Potency,Papain (Carica papaya),inactive
COc1c2occc2cc2ccc(=O)oc12,Potency,[5],inactive
same,Potency,[3],3.89 µM (active)
O=C(NCC1CCCCN1)c1cc(OCC(F)(F)F)ccc1OCC(F)(F)F (stereo not given),Potency,[5],inactive
COc1ccc2cc([C@H](C)C(=O)O)ccc2c1,Potency,[5],inactive
same,Potency,Papain (Carica papaya),inactive
C[C@@H](N)C1CCC(C(=O)Nc2ccncc2)CC1 (stereo not given in full),Potency,[1],inactive
same,Potency,Papain (Carica papaya),inactive
CCOc1cc(CC(=O)N[C@@H](CC(C)C)c2ccccc2N2CCCCC2)ccc1C(=O)O,Potency,[1],inactive
same,Potency,[2],inactive
same,Potency,[3],inactive
COc1ccccc1N1CCN(CCN(C(=O)C2CCCCC2)c2ccccn2)CC1,Potency,[1],inactive
same,Potency,Papain (Carica papaya),inactive
CN(C)C(=O)[C@H](O)[C@H](Cc1ccccc1)NC(=O)c1cc2cc(Cl)ccc2[nH]1,Potency,[1],inactive
same,Potency,Papain (Carica papaya),inactive
CC(C)c1ccc2c(c1)c(SC(C)(C)C)c(CC(C)(C)C(=O)O)n2Cc1ccc(Cl)cc1,Potency,[1],inactive
same,Potency,Papain (Carica papaya),inactive
Oc1ccc(-c2nc(-c3ccc(F)cc3)c(-c3ccncc3)[nH]2)cc1,Potency,[1],inactive
same,Potency,Papain (Carica papaya),inactive
same,Potency,[4],39.8 µM (active)
COc1c(O)cc2c(c1O)[C@@H]1O[C@H](CO)[C@@H](O)[C@H](O)[C@H]1OC2=O,Potency,[2],inactive
same,Potency,[3],inactive
Cc1cc(Cl)ccc1OCCCC(=O)NO,Potency,[1],inactive
same,Potency,Papain (Carica papaya),inactive
CS(=O)(=O)OCCCCOS(C)(=O)=O,Potency,[5],inactive
same,Potency,[2],inactive
same,outcome,[6],inactive
